Biological target: AgAbp1
Test: SPOT peptide array binding signal intensity (averaged, normalized) (arbitrary units (background-subtracted, floor 0; scale differs between SH3 domains)); higher = stronger binding of the SH3 domain to the peptide
Procedure, shortened: (§1)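 Peptides were synthetic 15-mers on cellulose membranes, with every cysteine replaced by serine. They were incubated overnight at 4°C with GST-SH3 domains from four yeast species at 10 μg/ml in TBS-based blocking buffer. Binding signal, the replicate-averaged normalized and background-subtracted spot intensity, is in arbitrary units that differ between domains.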

Binder	SPOT peptide array binding signal intensity
ILARAILTIPRVLDK	2

Biological target: AgBbc1
Test: as above
Procedure, shortened: as §1

Binder	SPOT peptide array binding signal intensity
ILARAILTIPRVLDK	50

Biological target: AgBem1-D1
Test: as above
Procedure, shortened: as §1

Binder	SPOT peptide array binding signal intensity
ILARAILTIPRVLDK	162

Biological target: AgBzz1-D1
Test: as above
Procedure, shortened: as §1

Binder	SPOT peptide array binding signal intensity
ILARAILTIPRVLDK	107

Biological target: AgBzz1-D2
Test: as above
Procedure, shortened: as §1

Binder	SPOT peptide array binding signal intensity
ILARAILTIPRVLDK	121

Biological target: AgCyk3
Test: as above
Procedure, shortened: as §1

Binder	SPOT peptide array binding signal intensity
ILARAILTIPRVLDK	11

Biological target: AgFus1
Test: as above
Procedure, shortened: as §1

Binder	SPOT peptide array binding signal intensity
ILARAILTIPRVLDK	1100

Biological target: AgHof1
Test: as above
Procedure, shortened: as §1

Binder	SPOT peptide array binding signal intensity
ILARAILTIPRVLDK	34.5

Biological target: AgHse1
Test: as above
Procedure, shortened: as §1

Binder	SPOT peptide array binding signal intensity
ILARAILTIPRVLDK	500

Biological target: AgLsb1
Test: as above
Procedure, shortened: as §1

Binder	SPOT peptide array binding signal intensity
ILARAILTIPRVLDK	1.5

Biological target: AgLsb4
Test: as above
Procedure, shortened: as §1

Binder	SPOT peptide array binding signal intensity
ILARAILTIPRVLDK	1390

Biological target: AgMyo5
Test: as above
Procedure, shortened: as §1

Binder	SPOT peptide array binding signal intensity
ILARAILTIPRVLDK	1

Biological target: AgNbp2
Test: as above
Procedure, shortened: as §1

Binder	SPOT peptide array binding signal intensity
ILARAILTIPRVLDK	279

Biological target: AgRvs167
Test: as above
Procedure, shortened: as §1

Binder	SPOT peptide array binding signal intensity
ILARAILTIPRVLDK	12

Biological target: AgSho1
Test: as above
Procedure, shortened: as §1

Binder	SPOT peptide array binding signal intensity
ILARAILTIPRVLDK	516

Biological target: AgSla1-D1-D2
Test: as above
Procedure, shortened: as §1

Binder	SPOT peptide array binding signal intensity
ILARAILTIPRVLDK	58

Biological target: AgSla1-D3
Test: as above
Procedure, shortened: as §1

Binder	SPOT peptide array binding signal intensity
ILARAILTIPRVLDK	12

Biological target: CaAbp1-D1
Test: as above
Procedure, shortened: as §1

Binder	SPOT peptide array binding signal intensity
ILARAILTIPRVLDK	30

Biological target: CaAbp1-D2
Test: as above
Procedure, shortened: as §1

Binder	SPOT peptide array binding signal intensity
ILARAILTIPRVLDK	20

Biological target: CaBbc1
Test: as above
Procedure, shortened: as §1

Binder	SPOT peptide array binding signal intensity
ILARAILTIPRVLDK	68.5

Biological target: CaBem1-D1
Test: as above
Procedure, shortened: as §1

Binder	SPOT peptide array binding signal intensity
ILARAILTIPRVLDK	33.5

Biological target: CaBzz1-D1
Test: as above
Procedure, shortened: as §1

Binder	SPOT peptide array binding signal intensity
ILARAILTIPRVLDK	625

Biological target: CaBzz1-D2
Test: as above
Procedure, shortened: as §1

Binder	SPOT peptide array binding signal intensity
ILARAILTIPRVLDK	247

Biological target: CaCyk3
Test: as above
Procedure, shortened: as §1

Binder	SPOT peptide array binding signal intensity
ILARAILTIPRVLDK	35

Biological target: CaFus1
Test: as above
Procedure, shortened: as §1

Binder	SPOT peptide array binding signal intensity
ILARAILTIPRVLDK	1530

Biological target: CaHof1
Test: as above
Procedure, shortened: as §1

Binder	SPOT peptide array binding signal intensity
ILARAILTIPRVLDK	2.25

Biological target: CaHse1
Test: as above
Procedure, shortened: as §1

Binder	SPOT peptide array binding signal intensity
ILARAILTIPRVLDK	130

Biological target: CaLsb1
Test: as above
Procedure, shortened: as §1

Binder	SPOT peptide array binding signal intensity
ILARAILTIPRVLDK	2.25

Biological target: CaLsb4
Test: as above
Procedure, shortened: as §1

Binder	SPOT peptide array binding signal intensity
ILARAILTIPRVLDK	62.5

Biological target: CaMyo5
Test: as above
Procedure, shortened: as §1

Binder	SPOT peptide array binding signal intensity
ILARAILTIPRVLDK	12.5

Biological target: CaNbp2
Test: as above
Procedure, shortened: as §1

Binder	SPOT peptide array binding signal intensity
ILARAILTIPRVLDK	290

Biological target: CaRvs167
Test: as above
Procedure, shortened: as §1

Binder	SPOT peptide array binding signal intensity
ILARAILTIPRVLDK	99.3

Biological target: CaRvs167-3
Test: as above
Procedure, shortened: as §1

Binder	SPOT peptide array binding signal intensity
ILARAILTIPRVLDK	854

Biological target: CaSho1
Test: as above
Procedure, shortened: as §1

Binder	SPOT peptide array binding signal intensity
ILARAILTIPRVLDK	1420

Biological target: CaSla1-D1-D2
Test: as above
Procedure, shortened: as §1

Binder	SPOT peptide array binding signal intensity
ILARAILTIPRVLDK	15

Biological target: CaSla1-D3
Test: as above
Procedure, shortened: as §1

Binder	SPOT peptide array binding signal intensity
ILARAILTIPRVLDK	118

Biological target: ScAbp1
Test: as above
Procedure, shortened: as §1

Binder	SPOT peptide array binding signal intensity
ILARAILTIPRVLDK	6

Biological target: ScBbc1
Test: as above
Procedure, shortened: as §1

Binder	SPOT peptide array binding signal intensity
ILARAILTIPRVLDK	3.5

Biological target: ScBem1-D1
Test: as above
Procedure, shortened: as §1

Binder	SPOT peptide array binding signal intensity
ILARAILTIPRVLDK	8

Biological target: ScBzz1-D1
Test: as above
Procedure, shortened: as §1

Binder	SPOT peptide array binding signal intensity
ILARAILTIPRVLDK	41.5

Biological target: ScBzz1-D2
Test: as above
Procedure, shortened: as §1

Binder	SPOT peptide array binding signal intensity
ILARAILTIPRVLDK	299

Biological target: ScCyk3
Test: as above
Procedure, shortened: as §1

Binder	SPOT peptide array binding signal intensity
ILARAILTIPRVLDK	70

Biological target: ScFus1
Test: as above
Procedure, shortened: as §1

Binder	SPOT peptide array binding signal intensity
ILARAILTIPRVLDK	1530

Biological target: ScHof1
Test: as above
Procedure, shortened: as §1

Binder	SPOT peptide array binding signal intensity
ILARAILTIPRVLDK	0.5

Biological target: ScHse1
Test: as above
Procedure, shortened: as §1

Binder	SPOT peptide array binding signal intensity
ILARAILTIPRVLDK	1470

Biological target: ScLsb1
Test: as above
Procedure, shortened: as §1

Binder	SPOT peptide array binding signal intensity
ILARAILTIPRVLDK	11.5

Biological target: ScLsb2
Test: as above
Procedure, shortened: as §1

Binder	SPOT peptide array binding signal intensity
ILARAILTIPRVLDK	55

Biological target: ScLsb3
Test: as above
Procedure, shortened: as §1

Binder	SPOT peptide array binding signal intensity
ILARAILTIPRVLDK	117

Biological target: ScLsb4
Test: as above
Procedure, shortened: as §1

Binder	SPOT peptide array binding signal intensity
ILARAILTIPRVLDK	5

Biological target: ScMyo3
Test: as above
Procedure, shortened: as §1

Binder	SPOT peptide array binding signal intensity
ILARAILTIPRVLDK	≤ 0

Biological target: ScMyo5
Test: as above
Procedure, shortened: as §1

Binder	SPOT peptide array binding signal intensity
ILARAILTIPRVLDK	≤ 0

Biological target: ScNbp2
Test: as above
Procedure, shortened: as §1

Binder	SPOT peptide array binding signal intensity
ILARAILTIPRVLDK	305

Biological target: ScPex13
Test: as above
Procedure, shortened: as §1

Binder	SPOT peptide array binding signal intensity
ILARAILTIPRVLDK	59.2

Biological target: ScRvs167
Test: as above
Procedure, shortened: as §1

Binder	SPOT peptide array binding signal intensity
ILARAILTIPRVLDK	4.83

Biological target: ScSho1
Test: as above
Procedure, shortened: as §1

Binder	SPOT peptide array binding signal intensity
ILARAILTIPRVLDK	1560

Biological target: ScSla1-D1-D2
Test: as above
Procedure, shortened: as §1

Binder	SPOT peptide array binding signal intensity
ILARAILTIPRVLDK	145

Biological target: ScSla1-D3
Test: as above
Procedure, shortened: as §1

Binder	SPOT peptide array binding signal intensity
ILARAILTIPRVLDK	18

Biological target: SpAbp1-D1
Test: as above
Procedure, shortened: as §1

Binder	SPOT peptide array binding signal intensity
ILARAILTIPRVLDK	7.5

Biological target: SpBbc1
Test: as above
Procedure, shortened: as §1

Binder	SPOT peptide array binding signal intensity
ILARAILTIPRVLDK	56.5

Biological target: SpBzz1-D1
Test: as above
Procedure, shortened: as §1

Binder	SPOT peptide array binding signal intensity
ILARAILTIPRVLDK	553

Biological target: SpBzz1-D2
Test: as above
Procedure, shortened: as §1

Binder	SPOT peptide array binding signal intensity
ILARAILTIPRVLDK	1.5

Biological target: SpCyk3
Test: as above
Procedure, shortened: as §1

Binder	SPOT peptide array binding signal intensity
ILARAILTIPRVLDK	8.5

Biological target: SpHof1
Test: as above
Procedure, shortened: as §1

Binder	SPOT peptide array binding signal intensity
ILARAILTIPRVLDK	82.2

Biological target: SpHof1-2
Test: as above
Procedure, shortened: as §1

Binder	SPOT peptide array binding signal intensity
ILARAILTIPRVLDK	8.5

Biological target: SpHof1-3
Test: as above
Procedure, shortened: as §1

Binder	SPOT peptide array binding signal intensity
ILARAILTIPRVLDK	158

Biological target: SpHse1
Test: as above
Procedure, shortened: as §1

Binder	SPOT peptide array binding signal intensity
ILARAILTIPRVLDK	613

Biological target: SpLsb1
Test: as above
Procedure, shortened: as §1

Binder	SPOT peptide array binding signal intensity
ILARAILTIPRVLDK	2.25

Biological target: SpLsb4
Test: as above
Procedure, shortened: as §1

Binder	SPOT peptide array binding signal intensity
ILARAILTIPRVLDK	42

Biological target: SpMyo1
Test: as above
Procedure, shortened: as §1

Binder	SPOT peptide array binding signal intensity
ILARAILTIPRVLDK	1.5

Biological target: SpNbp2
Test: as above
Procedure, shortened: as §1

Binder	SPOT peptide array binding signal intensity
ILARAILTIPRVLDK	207

Biological target: SpPex13
Test: as above
Procedure, shortened: as §1

Binder	SPOT peptide array binding signal intensity
ILARAILTIPRVLDK	131

Biological target: SpRvs167
Test: as above
Procedure, shortened: as §1

Binder	SPOT peptide array binding signal intensity
ILARAILTIPRVLDK	39.2

Biological target: SpSla1-D1-D2
Test: as above
Procedure, shortened: as §1

Binder	SPOT peptide array binding signal intensity
ILARAILTIPRVLDK	≤ 0

Biological target: SpSla1-D3
Test: as above
Procedure, shortened: as §1

Binder	SPOT peptide array binding signal intensity
ILARAILTIPRVLDK	10

Source: the supplement of paper PMC4466140
